In PubChem BioAssay (NCATS) one finds Potency, activation and activity change, negative = inhibition data, which are given here for 20 compounds.

Results filed as inconclusive are left out. A number with no mark means an inactive call. The list shows a part of the results. Activity calls are given as the source filed them. The call rests on the fitted dose curve; in most records, active means well fitted curve in the direction sought with a large enough effect; inconclusive means small, poorly fitted or top-dose-only effect, or another doubt; inactive means no such curve, though single readings can be large; an effect the other way counts as inactive or inconclusive.

For test [1], the target named is Rap guanine nucleotide exchange factor 3 (Homo sapiens) (UniProt O95398). Briefly: Confirmatory qHTS for antagonist of cAMP-regulated guanine nucleotide exchange factor 3 (EPAC1) (AID 1645880). Further: nearly all actives have a fitted effect of over 55% in size. Further: potency means the concentration at half of the fitted maximal effect.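 On activity, negative = inhibition: plate controls were DMSO only for no effect and full effect of the ATA control for full effect.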 As to conditions: EPAC1 Rap1B-BODIPY-GDP exchange, fluorescence; activity, negative = inhibition: at 115 µM (top of the series). The method, boiled down:
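Nucleotide exchange uses 100 nM EPAC1, 250 nM RAP1B-BODIPY-GDP and 50 uM GDP, with compounds in a concentration-titration series. After 5 min at room temperature, fluorescence (480 nm ex/540 nm em) is read every 5 min for 30 min. Data are normalized to control ATA and DMSO.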

Test [2] has the same target. Briefly: Confirmatory qHTS for agonist of cAMP-regulated guanine nucleotide exchange factor 3 (EPAC1) (AID 1645881).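 Further: EPAC1 catalysed release of BODIPY-GDP from Rap1B seen as fluorescence loss; 100% = effect of cAMP agonist control; nearly all actives have a fitted effect of over 75% in size.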
Test [3] has as its target Rap guanine nucleotide exchange factor 4 (Homo sapiens) (UniProt Q8WZA2). Kind of test: Confirmatory qHTS for agonist of cAMP-regulated guanine nucleotide exchange factor 4 (EPAC2) (AID 1645884).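 Further: nucleotide exchange releases bodipy-GDP from Rap1 and this lowers its fluorescence; on the % scale 0 is the no-effect control and ±100 the full control effect; nearly all actives have a fitted effect of over 65% in size.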
Test [4] has the same target. Briefly: Confirmatory qHTS for antagonist of cAMP-regulated guanine nucleotide exchange factor 4 (EPAC2) (AID 1645885). Further: nearly all actives have a fitted effect of over 25% in size. Further: potency means the concentration at half of the fitted maximal effect. On activity change, negative = inhibition: on the % scale 0 is the no-effect control and ±100 the full control effect.
Test [5] addresses Rap guanine nucleotide exchange factor 3 (Homo sapiens) (UniProt O95398). Briefly: Counterscreen qHTS for antagonist of cAMP-regulated guanine nucleotide exchange factor 3 (EPAC1) (AID 1645888).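 Further: fluorescence loss as bound BODIPY-GDP is released from Rap1B; % of control where 0% means no effect.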 The method, boiled down:
(§1)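 Measured: fluorescence of BODIPY-GDP bound to Rap1B, which falls as exchange proceeds. Conditions include 50 uM competing GDP, 5 and 30 min reads, and a later cAMP challenge for antagonist detection.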

For test [6] the target is unchanged. Briefly: Counterscreen qHTS for agonist of cAMP-regulated guanine nucleotide exchange factor 3 (EPAC1) (AID 1645889). Further: % of control where 0% means no effect; nearly all actives have a fitted effect of over 40% in size. The method, boiled down: as §1
The target of test [7] is Lethal(3)malignant brain tumor-like protein 1 (Homo sapiens) (UniProt Q9Y468). Kind of test: qHTS Assay for the Inhibitors of L3MBTL1: Hit Validation (AID 540279). Further: potency means the concentration at half of the fitted maximal effect; nearly all actives have a fitted effect of over 70% in size. As to conditions: L3MBTL1 methyl-lysine binding inhibition, biochemical qHTS. The source says:
The histone code is comprised of many post-translational modifications that occur mainly in histone tail peptides. The identity and location of these marks are read by a variety of histone binding proteins that are emerging as important regulators of cellular differentiation and development and are increasingly being implicated in numerous disease states. Small molecule probes that disrupt the interaction between histone binding proteins and chromatin would enable a systematic chemical biology study of proteins that read the histone code and could potentially reveal new targets for drug discovery. However, no such small molecules are known. This dearth of quality molecular probes can largely be attributed to the novelty of the target class and the lack of screening assays. This proposal details the development of the first high-throughput screening assay for the discovery of inhibitors of methyl-lysine binding proteins and how it can be used to initiate a full-scale discovery effort for antagonists of histone binding proteins. Specifically, this work focuses on an AlphaScreen(tm)-based HTS assay for Malignant Brain Tumor (MBT) domain-containing proteins, which bind to the lower methylation states of lysine residues present in histone tail peptides.
To each well, 2 uL of L3MBTL1 protein (final 50 nM) and 1 uL biotinylated histone peptide monomethylated at Lys9 [b-AHA-H3(1-15)K9me1] (final 75 nM) was added using a nanoliter dispenser. Formation of a protein-peptide complex proceeded at room temperature for 30 min. A Kalypsys pin-tool was employed to transfer 23 nL of library compound solution in DMSO to each well. Cefsulodin, found in a pilot screen of the LOPAC library to be a weak inhibitor of L3MBTL1 binding, was used as an intraplate control with a 16-point titration in duplicate. […] Microplates were then be read on an EnVision multilabel plate reader using the 1,536 plate HTS AlphaScreen aperture (excitation time 80 ms, measurement time 240 ms).

Test [8] has as its target DNA polymerase iota (Homo sapiens) (UniProt Q9UNA4). Kind of test: qHTS for Inhibitors of Polymerase Iota: Confirmatory Assay for Cherry-picked Compounds (AID 720496). Further: potency means the concentration at half of the fitted maximal effect. As to conditions: Pol iota primer extension, TAMRA/BHQ fluorescence. The procedure, abridged:
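Human Pol iota (10 nM) was preincubated 15 min at room temperature with compound, then started with 50 nM TAMRA/BHQ-2 quenched primer-template substrate. Fluorescence (ex 525/em 598 nm) was read at 0 and 10 min.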

Test [9] has as its target DNA polymerase kappa (Homo sapiens) (UniProt Q9UBT6). Kind of test: qHTS for Inhibitors of Polymerase Kappa: Confirmatory Assay for Cherry-picked Compounds (AID 720501). Further: potency means the concentration at half of the fitted maximal effect. As to conditions: purified Pol-kappa, fluorescent strand-displacement substrate. The source says:
The processing and repair of DNA inter-strand crosslinks (ICL) in eukaryotic cells are extremely complex, potentially involving multiple DNA repair and damage tolerance pathways, including homologous recombination, nucleotide excision repair, translesion synthesis (TLS), and cell cycle checkpoints. […] A 1536-well format, fluorescence based, high-throughput screen (AID 588579) was developed in collaboration with the Oregon Health & Science University to screen for inhibitors of the Pol-kappa enzyme. This assay was used to validate the activity of the selected compounds from the primary screen against the human Pol-kappa. Inhibition is the desired outcome for this assay. NIH Chemical Genomics Center [NCGC] NIH Molecular Libraries Probe Centers Network [MLPCN] MLPCN Grant: MH094179 Assay Submitter (PI): Stephen Lloyd, Oregon Health & Science University
Three microliters of reagents (buffer in column 3 and 4 as negative control and 10 nM Pol-kappa in columns 1, 2, and 5-48) were dispensed into a 1536-well black solid-bottom plate. Compounds (23 nL) were transferred via Kalypsys pin tool equipped with 1536-pin array. The plates were then incubated for 15 min at room temperature, and 1 uL of substrate was added to start the reaction for a final concentration of 50 nM. The substrate was made by the annealing of unlabeled oligodeoxynucleotide primer (59-[…]-39) and TAMRA-labeled reporter strand (59-[…]-6-TAMRA-39) to oligodeoxynucleotide template labeled with BHQ-2 (59-BHQ-2-[…]-39) described in detail at the Yamanaka et.al. (PLOS, 2012) reference paper. The assay plates were initially read after 0 min and again after 10 min of kinetic reaction using the PerkinElmer Viewlux reader equipped with 525 nm excitation and 598 nm emission filters.

Test [10] has as its target DNA polymerase eta (Homo sapiens) (UniProt Q9Y253). Kind of test: qHTS for Inhibitors of Polymerase Eta: Confirmatory Assay for Cherry-picked Compounds (AID 720502). Further: potency means the concentration at half of the fitted maximal effect. As to conditions: Pol eta primer extension, TAMRA/BHQ fluorescence, 10 min. The method, boiled down: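 10 nM Pol eta + cpd, 15 min RT; start w/ 50 nM final primer/TAMRA-reporter/BHQ-2-template substrate; kinetic read 0 and 10 min, ex 525/em 598 nm. Buffer-only wells = negative control.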

Chain of Rap guanine nucleotide exchange factor 4 (Homo sapiens) (Q8WZA2 whole entry, looked up): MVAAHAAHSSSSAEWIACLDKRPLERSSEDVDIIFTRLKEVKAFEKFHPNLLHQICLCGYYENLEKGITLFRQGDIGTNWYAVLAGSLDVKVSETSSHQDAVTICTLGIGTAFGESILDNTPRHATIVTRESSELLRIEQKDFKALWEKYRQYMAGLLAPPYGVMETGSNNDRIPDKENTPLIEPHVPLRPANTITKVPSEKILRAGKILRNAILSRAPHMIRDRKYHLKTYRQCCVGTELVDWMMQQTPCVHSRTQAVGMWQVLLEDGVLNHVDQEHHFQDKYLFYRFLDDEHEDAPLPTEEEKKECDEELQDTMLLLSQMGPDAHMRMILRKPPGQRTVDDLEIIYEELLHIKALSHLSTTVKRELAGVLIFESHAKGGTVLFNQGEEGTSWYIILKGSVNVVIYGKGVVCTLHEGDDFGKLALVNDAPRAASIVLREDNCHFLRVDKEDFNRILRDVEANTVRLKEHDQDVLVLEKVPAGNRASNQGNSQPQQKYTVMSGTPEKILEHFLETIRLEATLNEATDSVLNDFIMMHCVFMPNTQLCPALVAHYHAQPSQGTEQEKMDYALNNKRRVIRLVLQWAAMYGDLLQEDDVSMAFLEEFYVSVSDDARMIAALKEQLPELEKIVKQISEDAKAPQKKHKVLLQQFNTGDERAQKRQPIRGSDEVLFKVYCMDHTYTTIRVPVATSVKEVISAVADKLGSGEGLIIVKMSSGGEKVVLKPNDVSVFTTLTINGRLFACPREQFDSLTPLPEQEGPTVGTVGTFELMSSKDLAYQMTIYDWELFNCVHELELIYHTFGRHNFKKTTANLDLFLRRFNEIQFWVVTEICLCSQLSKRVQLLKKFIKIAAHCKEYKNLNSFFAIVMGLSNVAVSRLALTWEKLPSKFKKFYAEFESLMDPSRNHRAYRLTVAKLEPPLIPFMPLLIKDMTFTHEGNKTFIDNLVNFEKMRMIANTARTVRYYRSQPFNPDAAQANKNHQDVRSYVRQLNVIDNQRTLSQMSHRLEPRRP
Chain of Rap guanine nucleotide exchange factor 3 (Homo sapiens) (O95398 whole entry, looked up): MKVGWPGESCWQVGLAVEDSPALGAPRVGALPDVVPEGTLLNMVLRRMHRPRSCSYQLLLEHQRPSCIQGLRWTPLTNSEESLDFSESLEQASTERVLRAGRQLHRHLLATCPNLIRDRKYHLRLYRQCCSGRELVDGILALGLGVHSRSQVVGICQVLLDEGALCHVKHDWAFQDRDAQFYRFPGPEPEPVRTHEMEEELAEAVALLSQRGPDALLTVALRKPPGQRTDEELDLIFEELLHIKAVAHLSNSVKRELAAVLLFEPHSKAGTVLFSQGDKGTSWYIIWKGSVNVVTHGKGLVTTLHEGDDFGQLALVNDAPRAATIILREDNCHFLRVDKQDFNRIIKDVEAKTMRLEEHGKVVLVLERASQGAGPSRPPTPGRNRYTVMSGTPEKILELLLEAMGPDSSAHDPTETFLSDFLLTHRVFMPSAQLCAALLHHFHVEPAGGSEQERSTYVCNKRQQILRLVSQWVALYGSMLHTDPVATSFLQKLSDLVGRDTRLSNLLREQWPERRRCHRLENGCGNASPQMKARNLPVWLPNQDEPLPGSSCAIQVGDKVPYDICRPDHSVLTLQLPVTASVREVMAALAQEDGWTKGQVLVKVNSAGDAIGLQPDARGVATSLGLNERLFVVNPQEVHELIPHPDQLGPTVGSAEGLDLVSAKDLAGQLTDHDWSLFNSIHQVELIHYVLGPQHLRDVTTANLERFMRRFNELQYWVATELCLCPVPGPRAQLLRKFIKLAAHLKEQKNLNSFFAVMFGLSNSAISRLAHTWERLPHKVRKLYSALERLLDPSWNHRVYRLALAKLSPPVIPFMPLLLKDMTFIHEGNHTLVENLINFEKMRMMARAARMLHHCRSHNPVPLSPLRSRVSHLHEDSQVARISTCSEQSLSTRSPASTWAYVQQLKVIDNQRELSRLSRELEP
Chain of DNA polymerase kappa (Homo sapiens) (Q9UBT6 whole entry, looked up): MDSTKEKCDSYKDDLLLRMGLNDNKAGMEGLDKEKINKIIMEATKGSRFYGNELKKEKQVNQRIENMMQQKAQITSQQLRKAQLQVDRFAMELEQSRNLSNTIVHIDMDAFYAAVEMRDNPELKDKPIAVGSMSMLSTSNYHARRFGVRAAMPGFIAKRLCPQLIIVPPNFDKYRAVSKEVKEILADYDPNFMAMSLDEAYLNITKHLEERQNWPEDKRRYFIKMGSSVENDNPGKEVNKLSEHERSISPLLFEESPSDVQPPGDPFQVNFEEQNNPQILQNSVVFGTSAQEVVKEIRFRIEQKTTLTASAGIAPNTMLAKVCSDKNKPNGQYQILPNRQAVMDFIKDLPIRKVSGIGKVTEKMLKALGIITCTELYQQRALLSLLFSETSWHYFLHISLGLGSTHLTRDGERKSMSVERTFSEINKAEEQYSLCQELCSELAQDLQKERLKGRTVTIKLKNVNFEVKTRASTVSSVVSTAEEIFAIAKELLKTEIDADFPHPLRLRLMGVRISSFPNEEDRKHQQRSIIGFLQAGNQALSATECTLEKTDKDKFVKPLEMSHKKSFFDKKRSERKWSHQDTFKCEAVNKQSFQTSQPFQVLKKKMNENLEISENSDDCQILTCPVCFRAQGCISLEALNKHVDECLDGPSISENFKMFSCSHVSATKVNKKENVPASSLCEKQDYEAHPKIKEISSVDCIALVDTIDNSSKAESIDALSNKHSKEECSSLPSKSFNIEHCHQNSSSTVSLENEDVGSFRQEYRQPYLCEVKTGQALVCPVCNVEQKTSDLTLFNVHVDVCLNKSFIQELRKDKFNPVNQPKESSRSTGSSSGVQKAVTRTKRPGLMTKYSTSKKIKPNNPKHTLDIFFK
Chain of DNA polymerase eta (Homo sapiens) (Q9Y253 whole entry, looked up): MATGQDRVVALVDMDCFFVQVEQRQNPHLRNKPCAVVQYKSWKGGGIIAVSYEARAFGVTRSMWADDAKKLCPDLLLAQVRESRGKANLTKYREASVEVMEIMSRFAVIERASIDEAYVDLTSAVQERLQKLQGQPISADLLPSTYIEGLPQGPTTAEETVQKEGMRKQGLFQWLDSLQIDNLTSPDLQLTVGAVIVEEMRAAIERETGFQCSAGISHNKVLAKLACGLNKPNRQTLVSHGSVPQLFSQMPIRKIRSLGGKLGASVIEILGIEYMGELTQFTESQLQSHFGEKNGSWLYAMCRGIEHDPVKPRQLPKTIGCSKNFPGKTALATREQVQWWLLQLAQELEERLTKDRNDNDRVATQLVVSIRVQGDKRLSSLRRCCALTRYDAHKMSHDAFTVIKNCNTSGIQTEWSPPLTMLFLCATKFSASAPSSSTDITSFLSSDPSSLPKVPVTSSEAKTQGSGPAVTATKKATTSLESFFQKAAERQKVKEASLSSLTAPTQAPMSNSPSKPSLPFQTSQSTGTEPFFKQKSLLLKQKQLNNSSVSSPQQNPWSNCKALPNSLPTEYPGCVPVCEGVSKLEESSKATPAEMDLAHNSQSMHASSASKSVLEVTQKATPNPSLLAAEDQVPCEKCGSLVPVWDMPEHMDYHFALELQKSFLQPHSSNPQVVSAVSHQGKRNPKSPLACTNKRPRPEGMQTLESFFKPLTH
Chain of Lethal(3)malignant brain tumor-like protein 1 (Homo sapiens) (Q9Y468 whole entry, looked up): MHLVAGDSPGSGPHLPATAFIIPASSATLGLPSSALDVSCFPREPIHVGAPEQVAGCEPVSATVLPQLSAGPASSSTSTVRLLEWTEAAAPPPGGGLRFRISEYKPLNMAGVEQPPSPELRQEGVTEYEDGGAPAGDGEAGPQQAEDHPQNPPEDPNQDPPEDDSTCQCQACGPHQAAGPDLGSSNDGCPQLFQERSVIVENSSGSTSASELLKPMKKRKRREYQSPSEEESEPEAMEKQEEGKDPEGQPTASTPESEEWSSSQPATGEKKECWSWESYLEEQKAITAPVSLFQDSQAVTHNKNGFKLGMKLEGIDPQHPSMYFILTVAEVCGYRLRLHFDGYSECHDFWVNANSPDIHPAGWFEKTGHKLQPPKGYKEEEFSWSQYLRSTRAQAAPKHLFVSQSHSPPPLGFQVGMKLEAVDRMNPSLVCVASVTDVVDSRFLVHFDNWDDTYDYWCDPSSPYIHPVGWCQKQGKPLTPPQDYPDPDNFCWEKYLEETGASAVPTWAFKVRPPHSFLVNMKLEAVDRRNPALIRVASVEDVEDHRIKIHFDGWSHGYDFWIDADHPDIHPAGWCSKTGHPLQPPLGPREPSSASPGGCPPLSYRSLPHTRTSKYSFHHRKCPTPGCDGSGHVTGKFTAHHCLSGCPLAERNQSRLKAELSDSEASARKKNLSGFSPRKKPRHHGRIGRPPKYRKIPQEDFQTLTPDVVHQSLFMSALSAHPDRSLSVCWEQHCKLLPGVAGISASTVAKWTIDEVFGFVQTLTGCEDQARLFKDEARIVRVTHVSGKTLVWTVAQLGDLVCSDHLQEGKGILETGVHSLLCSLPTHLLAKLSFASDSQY
Chain of DNA polymerase iota (Homo sapiens) (Q9UNA4 whole entry, looked up): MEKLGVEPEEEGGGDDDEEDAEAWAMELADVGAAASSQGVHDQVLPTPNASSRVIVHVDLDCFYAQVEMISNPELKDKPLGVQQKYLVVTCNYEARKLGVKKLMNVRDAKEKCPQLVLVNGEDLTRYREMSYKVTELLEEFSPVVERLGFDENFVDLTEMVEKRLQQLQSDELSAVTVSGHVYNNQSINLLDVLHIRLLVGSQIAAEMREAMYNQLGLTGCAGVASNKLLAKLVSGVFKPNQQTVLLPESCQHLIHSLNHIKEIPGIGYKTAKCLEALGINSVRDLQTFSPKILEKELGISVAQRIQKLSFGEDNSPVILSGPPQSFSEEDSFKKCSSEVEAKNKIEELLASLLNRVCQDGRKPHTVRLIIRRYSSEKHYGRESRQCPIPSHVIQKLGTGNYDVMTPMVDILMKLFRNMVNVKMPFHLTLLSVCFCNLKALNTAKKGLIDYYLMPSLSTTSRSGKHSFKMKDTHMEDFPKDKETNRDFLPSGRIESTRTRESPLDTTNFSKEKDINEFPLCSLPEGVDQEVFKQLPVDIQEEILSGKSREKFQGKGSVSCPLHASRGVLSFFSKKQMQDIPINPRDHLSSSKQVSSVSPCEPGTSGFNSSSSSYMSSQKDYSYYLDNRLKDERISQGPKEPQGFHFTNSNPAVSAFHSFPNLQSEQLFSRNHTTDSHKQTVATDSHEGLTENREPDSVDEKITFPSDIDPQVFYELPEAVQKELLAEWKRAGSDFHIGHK

On to `O=C(O)c1ccc(/C=N/NC(=O)c2ccc(CN3c4cccc5cccc(c45)S3(=O)=O)cc2)cc1`, for which, in test [1], the Potency is 44.7 µM (active). The Potency result in test [2] and in test [4] was “inactive” in each case. The activation was -4.21% [at 17.1 µM, percent relative to cAMP agonist control] in [3] and 13.7% [at 30.8 µM] in [6]. Besides, in test [5], the activity change, negative = inhibition was 3.17% [at 30.8 µM].
As for `Cc1cccn2cc(CCNC(=O)c3ccco3)nc12`, the Potency entry in test [1], in test [2] and in [4] was “inactive” each time. For the same compound, the activation in [3] was 4.04% [at 17.1 µM, percent relative to cAMP agonist control]; in test [6], 19.7% [at 30.8 µM]. Also, the activity change, negative = inhibition in test [5] is -20.8% [at 30.8 µM].
On to `c1cncc(-c2nc(NCCCN3CCOCC3)c3c4c(sc3n2)CCC4)c1`, for which the Potency entry in test [1], in test [2], in test [3], in test [4], in [5] and in test [6] was “inactive” in each case.
As to `O=C(N/N=C/c1ccc(-c2ccc(Cl)c(C(=O)O)c2)o1)c1cc2c(ccc3ccccc32)o1`, in test [1], the Potency is 12.6 µM (active). The Potency entry in [2] and in test [4] was “inactive” in each case. For the same compound, the activation is 0.332% [at 17.1 µM, percent relative to cAMP agonist control] in test [3] and 12% [at 30.8 µM] in test [6]. Further, in test [5], the activity change, negative = inhibition is -35.1% [at 30.8 µM].
Regarding `CCN1CCN(c2ccc(S(=O)(=O)N3CCCCC3)cc2NC(=O)C(C)Oc2ccc(F)cc2)CC1` (centres undefined), the Potency result in test [1], in test [2], in test [3], in test [4], in [5] and in [6] was “inactive” throughout.
For the compound `Cc1ccc2c(c1)NC(=O)C(CC(=O)N(C)Cc1ccccc1)O2` (centres undefined), the Potency entry in [1], in [2] and in test [4] was “inactive” throughout. In addition, the activation was 3.24% [at 17.1 µM, percent relative to cAMP agonist control] in test [3] and 9.9% [at 30.8 µM] in [6]. In addition, the activity change, negative = inhibition in test [5] is -5.86% [at 30.8 µM].
Consider `O=C(Nc1ccc(-c2nnc(-c3ccco3)o2)cc1)C(c1ccccc1)c1ccccc1`, for which the Potency result in [1], in test [2], in test [3], in [4], in test [5] and in test [6] was “inactive” in each case.
With `CCOC(=O)c1c(NC(=O)c2ccccc2OCC)sc2c1CCC(CC)C2` (centres undefined), the Potency entry in [1], in [2], in test [3], in [4], in test [5] and in test [6] was “inactive” throughout.
`COc1nc(C)cc(C)c1S(=O)(=O)c1ccc(Cl)cc1`: the Potency entry in [1], in [2] and in [4] was “inactive” in each case. In addition, the activation in test [3] is 6.22% [at 17.1 µM, percent relative to cAMP agonist control]; in test [6] it was 27.8% [at 30.8 µM]. The activity change, negative = inhibition in test [5] is -12.6% [at 30.8 µM].
On to `CSc1ccc(CC2C(=O)Nc3ccccc32)cc1` (centres undefined), for which the Potency result in [1], in test [2], in [3], in test [4], in test [5] and in [6] was “inactive” in each case.
As for `O=C(Nc1ccccc1C(=O)O)c1cccc(S(=O)(=O)Nc2ccc(Br)cc2)c1`, the figures for the Potency in test [1] and in test [4] were 75.7 µM (active) and 42.6 µM (active), respectively. For the same compound, the Potency result in test [2], in test [3], in test [5] and in [6] was “inactive” each time.
As for `Cc1onc(-c2c(Cl)cccc2Cl)c1COC(=O)c1ccc(Cl)cc1`, the Potency result in test [1], in [2], in [3], in test [4], in test [5] and in test [6] was “inactive” each time.
Turning to `[O-][n+]1c2ccccc2[n+]([O-])c2cc(O)ccc21`, in test [1], the Potency was 37.9 µM (active). In addition, the Potency result in test [2], in test [3], in test [4], in [5] and in [6] was “inactive” throughout.
On to `Cc1ccc(Nc2ccc(N3CCN(C(=O)c4ccc([N+](=O)[O-])cc4)CC3)nn2)cc1`, for which the Potency result in [1], in test [2], in test [3], in test [4], in [5] and in test [6] was “inactive” in each case.
Turning to `CN(Cc1ccc(Cl)cc1Cl)C(=O)CN1C(=O)NC2(CCCC2)C1=O`, the Potency result in test [1], in [2], in test [3], in test [4], in test [5] and in test [6] was “inactive” in each case.
Consider `CSCCC(NS(=O)(=O)c1ccc2c(c1)OCCO2)C(=O)N(C)Cc1ccc(F)cc1` (centres undefined), for which the Potency entry in [1], in [2] and in test [4] was “inactive” in each case. The activation is 1.67% [at 17.1 µM, percent relative to cAMP agonist control] in test [3] and 5.06% [at 30.8 µM] in test [6]. Moreover, the activity change, negative = inhibition in test [5] is -2.77% [at 30.8 µM].
Regarding `Cc1nc(-[n+]2nc(-c3ccncc3)nn2-c2ccccc2)sc1C`, in test [1], the Potency is 22.4 µM (active). In addition, the Potency result in test [2] and in test [4] was “inactive” in each case. Further, the activation in test [3] was 5.19% [at 17.1 µM, percent relative to cAMP agonist control]; in test [6], 2.91% [at 30.8 µM]. The activity change, negative = inhibition in [5] was -23.3% [at 30.8 µM].
Consider `COC(=O)c1cc(C#N)c(Oc2ccccc2OC)nc1C`, for which the Potency entry in [1], in test [2], in test [3], in test [4], in test [5] and in test [6] was “inactive” each time.
`O=S(=O)(O)c1cccc(N=Nc2c(O)ccc3ccccc23)c1`: the figures for the Potency in [1] and in test [4] were 37.9 µM (active) and 23.9 µM (active), respectively. Moreover, the Potency entry in test [2], in test [3], in test [5] and in test [6] was “inactive” in each case.
For `Cc1ccc(N=C2NC(=O)/C(=C/C=C/c3ccco3)S2)cc1C`, the Potency was 21.2 µM (active) in test [7]; 47.4 µM (active) in test [8]; 47.4 µM (active) in test [9]; 53.6 µM (active) in [10]; 12.6 µM (active) in test [1]. The Potency result in [2] and in test [4] was “inactive” in each case. Besides, the activation was -4% [at 17.1 µM, percent relative to cAMP agonist control] in test [3] and 25.8% [at 30.8 µM] in test [6]. For the same compound, the activity change, negative = inhibition in test [5] was 5.98% [at 30.8 µM].
